# According to PubChem BioAssay AID1946 (Johns Hopkins Ion Channel Center, 2009):
# Out of some 2,400 compounds screened, about 180 (7.5%) were called active. This excerpt belongs to a sample that is enriched for actives. Values without a mark were called inactive.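 Rule for the calls: active = readout below zero, meaning a drop past 3 SD under the dofetilide-free negative control mean; inactive = the rest.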
# Target: Potassium voltage-gated channel subfamily KQT member 2 (Rattus norvegicus) (UniProt O88943)
# Sequence (O88943 whole entry, looked up): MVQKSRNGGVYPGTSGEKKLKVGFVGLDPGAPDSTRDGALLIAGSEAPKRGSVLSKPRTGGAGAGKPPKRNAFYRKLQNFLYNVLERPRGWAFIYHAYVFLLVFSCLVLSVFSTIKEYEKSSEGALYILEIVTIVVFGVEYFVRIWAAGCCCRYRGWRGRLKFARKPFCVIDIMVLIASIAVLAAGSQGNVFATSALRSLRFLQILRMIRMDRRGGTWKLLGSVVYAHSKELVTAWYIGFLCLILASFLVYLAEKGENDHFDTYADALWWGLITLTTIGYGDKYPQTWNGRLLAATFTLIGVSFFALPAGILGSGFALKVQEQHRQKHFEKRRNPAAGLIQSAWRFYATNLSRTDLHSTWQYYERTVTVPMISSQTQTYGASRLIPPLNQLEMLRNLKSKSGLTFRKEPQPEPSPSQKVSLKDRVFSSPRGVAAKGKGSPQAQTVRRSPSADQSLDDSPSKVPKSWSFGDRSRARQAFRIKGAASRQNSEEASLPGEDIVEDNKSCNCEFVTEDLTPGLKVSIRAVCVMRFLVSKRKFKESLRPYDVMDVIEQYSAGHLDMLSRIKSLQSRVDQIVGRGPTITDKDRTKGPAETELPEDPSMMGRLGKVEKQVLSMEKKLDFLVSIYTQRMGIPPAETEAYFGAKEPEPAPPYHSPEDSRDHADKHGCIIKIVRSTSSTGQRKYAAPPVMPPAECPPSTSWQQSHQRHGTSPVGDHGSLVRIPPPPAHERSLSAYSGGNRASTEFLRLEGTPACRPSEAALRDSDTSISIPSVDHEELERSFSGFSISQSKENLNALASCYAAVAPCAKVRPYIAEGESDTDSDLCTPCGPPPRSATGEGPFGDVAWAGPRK
# Assay: rat KCNQ2 channel inhibition by compounds alone, confirmation, counter-screen for hERG block protector project, cell-based, CHO, FluxOR thallium flux (AID 1946)
# Details: CHO-KCNQ2 cells, FluxOR thallium flux fluorescence; at 10 µM; hits give low values; zero marks the 3-SD hit cutoff
row,Structure (SMILES),activity change vs negative control
1,COc1cc2c(cc1OC)C(C)N(C(=S)NC(=O)c1ccccc1)CC2 (centres undefined),18.6%
2,Cc1ccc(S(=O)(=O)N2CCOCC2)cc1NC(=O)COC(=O)c1cccnc1Cl,-1.4% (active)
3,CCOC(=O)c1sc2ncnc(NCc3ccco3)c2c1C,66.3%
4,Cc1c(C(=O)NC(=S)NCc2cccnc2)oc2ccccc12,5.5%
5,Cc1cc(SCC(=O)c2cccc([N+](=O)[O-])c2)nc(=O)[nH]1,7.5%
6,CCN(CC)c1ccc(/C=c2\sc3nnc(-c4ccccc4Cl)n3c2=O)cc1,-3.9% (active)
7,COc1ccccc1-n1cnc2cc(NS(=O)(=O)c3ccc(Br)cc3)ccc21,-2.5% (active)
8,CCC1=NN(C(=O)c2ccc(Cl)cc2)C(O)(c2ccccc2)C1 (centres undefined),-0.9% (active)
9,O=C(NC(=S)Nc1ccccc1)c1ccc(Br)o1,34.7%
10,C/C(=C/CCC(C)C1CCC2(C)C3CCC4C(C)(C)C(=O)CCC4(C)C3=CCC12C)C(=O)O (centres undefined),4.1%
11,COc1cc(/C=C2/OC(=O)c3cc([N+](=O)[O-])ccc32)cc(OC)c1OC,-0.9% (active)
12,COc1cccc(NC(=O)c2nn(-c3ccc(OC)cc3OC)c(=O)c3ccccc23)c1,15.7%
13,CC(=O)c1c(N2CCN(Cc3ccccc3)CC2)[nH]c(-c2ccccc2)nc1=S,50.5%
14,Cc1snnc1C(=O)NC(=S)Nc1ccccc1,53.9%
15,S=c1nc(Cc2ccc(Cl)cc2)[nH]c2ccccc12,51.9%
16,Cc1ccc(C(C#N)c2ccc3c(C(F)(F)F)cc(C(F)(F)F)nc3n2)cc1 (centres undefined),17.2%
17,O=C(CSc1cn(CC(=O)N2CCCC2)c2ccccc12)NCC1CCCO1 (centres undefined),-4.5% (active)
18,S=c1nc(Cc2ccccc2)[nH]c2ccccc12,98.8%
19,Cc1ccc(-c2nc3c(Cl)cc(Cl)cc3c(=O)n2O)cc1,164%
20,CCN(C(=S)NC(=O)c1ccccc1Br)C1CCCCC1,93.4%
21,C#CCN1C(=O)S/C(=C\c2ccc(-c3ccc(C(=O)O)cc3C)o2)C1=O,7.6%
22,Cc1cccc(N=Cc2cc(Br)cc(Cl)c2O)c1,61.7%
23,Cc1ccc(NC(=O)c2ccc(CNS(=O)(=O)c3cccc(C(F)(F)F)c3)cc2)cc1,8.1%
24,NC(=O)CSc1nc2ccccc2c(=O)n1CCc1ccccc1,7.8%
25,C=CCSC1=C(C#N)C(c2ccccc2)CC(=O)N1 (centres undefined),-8.8% (active)
26,Cc1cccc(N2CCN(C(=O)Cc3c(C(=O)O)[nH]c4ccc(Cl)cc34)CC2)c1C,38.6%
27,Cc1ccc(C(=O)NC(=S)N(C)C2CCCCC2)cc1,27.3%
28,Oc1c(Cl)cc(Cl)cc1C=Nc1ccc(Br)cc1,60.6%
29,CCCCC1(O)CC(C(F)(F)F)=NN1C(=O)COc1ccccc1 (centres undefined),-7.8% (active)
